The values that follow come from PubChem BioAssay (NCI).

The panel holds about 79,000 compounds, 15% with a hit somewhere; the sample as a whole holds those more often. Values without a mark were called inactive. Activity calls are given as the source filed them. No stated cut-off is given here; in the data, active means growth inhibition above about 70%; inactive means the rest.

Test [1] is described as follows: NCI Yeast Anticancer Drug Screen. Data for the rad50 strain (AID 155).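 Further: 0% = growth of vehicle-only cultures of the same strain.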 The following applies: S. cerevisiae rad50 strain growth inhibition, active compounds read high. The gist of the method: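 Yeast carrying a defined DNA repair defect were exposed to test compounds, and growth was compared with vehicle-treated controls to give percent inhibition.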
The nature of test [2]: NCI Yeast Anticancer Drug Screen. Data for the mec2-1 strain (AID 157). The following applies: S. cerevisiae mec2-1 strain, active compounds read high. The gist of the method: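 Readout is yeast growth inhibition, normalised to vehicle-treated controls, in the mec2-1 strain exposed to compound.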
A short description of test [3]: NCI Yeast Anticancer Drug Screen. Data for the sgs1 mgt1 strain (AID 161).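 Further: 0% = growth of cultures given vehicle only.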 The following applies: S. cerevisiae sgs1 mgt1 strain, active compounds read high. A digest of the protocol:
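Growth of a repair-deficient yeast mutant was monitored after compound treatment and expressed as inhibition relative to vehicle-treated cultures.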

Test [4] is described as follows: NCI Yeast Anticancer Drug Screen. Data for the cln2 rad14 strain (AID 165).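 Further: 0% = growth equal to vehicle treated cultures.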 The following applies: S. cerevisiae cln2 rad14 strain, active compounds read high. A digest of the protocol:
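Relative to vehicle controls, growth inhibition of compound-treated cln2 rad14 yeast was recorded.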

Test [5] is described as follows: NCI Yeast Anticancer Drug Screen. Data for the bub3 strain (AID 167). The following applies: S. cerevisiae bub3 mutant strain, active compounds read high. A digest of the protocol:
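Compounds were applied to a genetically altered yeast strain carrying a cell-cycle control defect. Growth inhibition was scored against vehicle-treated controls.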

Test [6] is described as follows: NCI Yeast Anticancer Drug Screen. Data for the mlh1 rad18 strain (AID 175). The conditions noted are these: S. cerevisiae mlh1 rad18 strain growth inhibition, active compounds read high. The gist of the method:
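Test agents were incubated with a yeast strain of defined genotype (DNA damage repair defect). Inhibition of growth was derived by comparison with vehicle-exposed cultures.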

[7] abbreviates: at 5.0 µM (retest, dose inferred, filed as 0.5).
The mark [8] stands for this setting: at 50.0 µM (retest, dose inferred, filed as 5.0).

As to `O=C(c1ccc(O)cc1)c1ccccc1O`, the growth inhibition in test [1] (setting [7]) is 6%; in test [1] (setting [8]) it was 76% (active); in test [1] (at 50.0 µM), 63.8%; in test [2] (setting [7]), -7%; in test [2] (setting [8]), 23%; in test [2] (at 50.0 µM), 37.2%. The growth inhibition was -2% in test [3] (setting [7]); 14% in test [3] (setting [8]); 44.4% in test [3] (at 50.0 µM); -1% in test [4] (setting [7]); 3% in test [4] (setting [8]); -7.55% in test [4] (at 50.0 µM). The growth inhibition is 45% in test [5] (setting [7]); 41% in test [5] (setting [8]); 17.9% in test [5] (at 50.0 µM); -2% in test [6] (setting [7]); 23% in test [6] (setting [8]); 51.6% in test [6] (at 50.0 µM).
Consider `C1CCN(c2nc(N3CCOCC3)c3[nH]c(N4CCCCC4)nc3n2)CC1`, for which the growth inhibition in test [1] (setting [7]) was 1%; in test [1] (setting [8]) it was 84% (active); in test [1] (at 50.0 µM), 35%; in test [2] (setting [7]) it was 5%; in test [2] (setting [8]), 90% (active); in test [2] (at 50.0 µM), 35.4%. In addition, the growth inhibition in test [3] (setting [7]) was 2%; in test [3] (setting [8]) it was 86% (active); in test [3] (at 50.0 µM), 46.4%; in test [4] (setting [7]), 8%; in test [4] (setting [8]) it was 49%; in test [4] (at 50.0 µM), 60.1%. Further, the growth inhibition in test [5] (setting [7]) is 0%; in test [5] (setting [8]) it was 71% (active); in test [5] (at 50.0 µM), 49.6%; in test [6] (setting [7]), -2%; in test [6] (setting [8]), 68%; in test [6] (at 50.0 µM) it was 36.5%.
Turning to `CCC(=O)Oc1c(Br)c(Br)c(Br)c(Br)c1Br`, the growth inhibition in test [1] (setting [7]) was 8%; in test [1] (setting [8]), 56%; in test [1] (at 50.0 µM), 29%; in test [2] (setting [7]), 17%; in test [2] (setting [8]) it was 62%; in test [2] (at 50.0 µM), 6%. In addition, the growth inhibition in test [3] (setting [7]) is 7%; in test [3] (setting [8]), 50%; in test [3] (at 50.0 µM), 8.45%; in test [4] (setting [7]), 21%; in test [4] (setting [8]), 68%; in test [4] (at 50.0 µM), 25.8%. For the same compound, the growth inhibition in test [5] (setting [7]) is 56%; in test [5] (setting [8]) it was 86% (active); in test [5] (at 50.0 µM), 92% (active); in test [6] (setting [7]) it was 35%; in test [6] (setting [8]), 84% (active); in test [6] (at 50.0 µM), 19.5%.
In the case of `O=C1C=CC(=O)c2cc(Sc3ccccc3)c(=O)ccc21`, the growth inhibition in test [1] (setting [7]) was 16%; in test [1] (setting [8]), 37%; in test [1] (at 50.0 µM) it was 81.2% (active); in test [2] (setting [7]), 29%; in test [2] (setting [8]), 38%; in test [2] (at 50.0 µM) it was 42.2%. In addition, the growth inhibition is 25% in test [3] (setting [7]); 98% (active) in test [3] (setting [8]); 71.7% (active) in test [3] (at 50.0 µM); 33% in test [4] (setting [7]); 72% (active) in test [4] (setting [8]); 39.4% in test [4] (at 50.0 µM). The growth inhibition was 30% in test [5] (setting [7]); 98% (active) in test [5] (setting [8]); 37% in test [5] (at 50.0 µM); 33% in test [6] (setting [7]); 37% in test [6] (setting [8]); 87% (active) in test [6] (at 50.0 µM).
With `Cc1cc[n+](C2CCC3(C)C(=CCC4C3CCC3(C)C(C(C)CCCC(C)C)CCC43)C2)cc1` (stereo not given), the growth inhibition in test [1] (setting [7]) was 91% (active); in test [1] (setting [8]), 97% (active); in test [1] (at 50.0 µM) it was 95.8% (active); in test [2] (setting [7]), 16%; in test [2] (setting [8]), 98% (active); in test [2] (at 50.0 µM), 96% (active). For the same compound, the growth inhibition in test [3] (setting [7]) is 69%; in test [3] (setting [8]), 98% (active); in test [3] (at 50.0 µM), 98% (active); in test [4] (setting [7]) it was 26%; in test [4] (setting [8]) it was 97% (active); in test [4] (at 50.0 µM), 64.3%. Moreover, the growth inhibition in test [5] (setting [7]) is 75% (active); in test [5] (setting [8]), 97% (active); in test [5] (at 50.0 µM), 96.2% (active); in test [6] (setting [7]), 71% (active); in test [6] (setting [8]), 97% (active); in test [6] (at 50.0 µM), 97.7% (active).
With `CCCCCCCCCCCCNCc1ccc(Cl)c(Cl)c1`, the growth inhibition in test [1] (setting [7]) is 72% (active); in test [1] (setting [8]) it was 96% (active); in test [1] (at 50.0 µM) it was 99.8% (active); in test [2] (setting [7]) it was 91% (active); in test [2] (setting [8]) it was 98% (active); in test [2] (at 50.0 µM) it was 99.7% (active). The growth inhibition is 89% (active) in test [3] (setting [7]); 98% (active) in test [3] (setting [8]); 99.8% (active) in test [3] (at 50.0 µM); 58% in test [4] (setting [7]); 90% (active) in test [4] (setting [8]); 99.6% (active) in test [4] (at 50.0 µM). Also, the growth inhibition in test [5] (setting [7]) was 76% (active); in test [5] (setting [8]) it was 96% (active); in test [5] (at 50.0 µM), 97% (active); in test [6] (setting [7]) it was 87% (active); in test [6] (setting [8]), 96% (active); in test [6] (at 50.0 µM), 99.7% (active).
With `Clc1ccc(CN2COc3c(ccc4cccnc34)C2)c(Cl)c1`, the growth inhibition was 2% in test [1] (setting [7]); 91% (active) in test [1] (setting [8]); 98.1% (active) in test [1] (at 50.0 µM); 2% in test [2] (setting [7]); 67% in test [2] (setting [8]); 98.9% (active) in test [2] (at 50.0 µM). Further, the growth inhibition in test [3] (setting [7]) is 4%; in test [3] (setting [8]), 98% (active); in test [3] (at 50.0 µM) it was 99% (active); in test [4] (setting [7]), -9%; in test [4] (setting [8]) it was 98% (active); in test [4] (at 50.0 µM), 97.7% (active). Moreover, the growth inhibition in test [5] (setting [7]) is -6%; in test [5] (setting [8]), 99% (active); in test [5] (at 50.0 µM) it was 99% (active); in test [6] (setting [7]), 3%; in test [6] (setting [8]) it was 98% (active); in test [6] (at 50.0 µM), 99.1% (active).
Take `Oc1ccc(C/C=C/c2ccccc2)cc1O`: the growth inhibition in test [1] (setting [7]) is 3%; in test [1] (setting [8]) it was 98% (active); in test [1] (at 50.0 µM), 56.8%; in test [2] (setting [7]), 4%; in test [2] (setting [8]), 99% (active); in test [2] (at 50.0 µM), 99.1% (active). Further, the growth inhibition in test [3] (setting [7]) is 13%; in test [3] (setting [8]) it was 99% (active); in test [3] (at 50.0 µM) it was 47.8%; in test [4] (setting [7]), -7%; in test [4] (setting [8]), 98% (active); in test [4] (at 50.0 µM), 98.8% (active). The growth inhibition was -1% in test [5] (setting [7]); 98% (active) in test [5] (setting [8]); 99.2% (active) in test [5] (at 50.0 µM); 9% in test [6] (setting [7]); 98% (active) in test [6] (setting [8]); 99.2% (active) in test [6] (at 50.0 µM).
On to `COc1ccc(-c2c(COC(C)=O)c(COC(C)=O)c3n2CCC3)cc1`, for which the growth inhibition in test [1] (setting [7]) is -4%; in test [1] (setting [8]), 34%; in test [1] (at 50.0 µM), 98.5% (active); in test [2] (setting [7]), -4%; in test [2] (setting [8]), 19%; in test [2] (at 50.0 µM) it was 99.1% (active). For the same compound, the growth inhibition in test [3] (setting [7]) was -6%; in test [3] (setting [8]), 23%; in test [3] (at 50.0 µM) it was 98.9% (active); in test [4] (setting [7]), -3%; in test [4] (setting [8]), -4%; in test [4] (at 50.0 µM), 97.8% (active). Also, the growth inhibition in test [5] (setting [7]) was -6%; in test [5] (setting [8]) it was -3%; in test [5] (at 50.0 µM), 98.8% (active); in test [6] (setting [7]) it was -6%; in test [6] (setting [8]), 40%; in test [6] (at 50.0 µM) it was 98.8% (active).
Take `CCCCC1=NCCc2c1cc1c([nH]c3ccccc31)c2C`: the growth inhibition in test [1] (setting [7]) was -3%; in test [1] (setting [8]) it was 57%; in test [1] (at 50.0 µM), 9.2%; in test [2] (setting [7]), -19%; in test [2] (setting [8]), 7%; in test [2] (at 50.0 µM) it was 46.2%. Also, the growth inhibition was -8% in test [3] (setting [7]); 85% (active) in test [3] (setting [8]); 52.5% in test [3] (at 50.0 µM); -1% in test [4] (setting [7]); 26% in test [4] (setting [8]); 48% in test [4] (at 50.0 µM). In addition, the growth inhibition in test [5] (setting [7]) was -3%; in test [5] (setting [8]), 35%; in test [5] (at 50.0 µM) it was 76% (active); in test [6] (setting [7]), 3%; in test [6] (setting [8]), 97% (active); in test [6] (at 50.0 µM), 56.4%.
